In PubChem BioAssay (NCATS):
Results filed as inconclusive are left out. Active and inactive are the calls of the source. Calls follow the shape of the dose curve; as a rule, active = well fitted curve in the direction sought with a large enough effect; inconclusive = small, poorly fitted or top-dose-only effect, or another doubt; inactive = no such curve, though single readings can be large; an effect the other way counts as inactive or inconclusive.

Experiments:
[1] = target: Catechol O-methyltransferase (Homo sapiens) (UniProt P21964); experiment: Confirmatory Screen for Target Class Profiling of Small Molecule Inhibitors of Methyltransferases (AID 1745852); settings: MTase-Glo luminescence, SAH detection, recombinant enzyme; measured here: COMT max response; stronger effect = lower value; as to activity change, negative = inhibition: % is scaled to controls: 0 for no effect and ±100 for the full control effect
[2] = target: Guanidinoacetate N-methyltransferase (Homo sapiens) (UniProt Q14353); experiment: as above; settings: MTase-Glo luminescence, SAH detection, recombinant enzyme; activity change, negative = inhibition: at 57.3 µM (top of the series) unless noted; series mostly up to 57.3 µM
[3] = target: Nicotinamide N-methyltransferase (Homo sapiens) (UniProt P40261); experiment: as above; settings: MTase-Glo luminescence, SAH detection, recombinant enzyme; measured here: NNMT max response; stronger effect = lower value
[4] = target: Phenylethanolamine N-methyltransferase (Homo sapiens) (UniProt P11086); experiment: as above; settings: MTase-Glo luminescence, SAH detection, recombinant enzyme; measured here: PNMT max response; stronger effect = lower value
[5] = target: Glutathione peroxidase 1 (Homo sapiens) (UniProt P07203); experiment: Primary qHTS Assay for Inhibitors of Recombinant Selenoprotein Glutathione Peroxidase 1 (GPX1) (AID 1845191); settings: recombinant GPX1, GR-coupled NADPH fluorescence, 15 min; series mostly up to 48.8 µM; also: nearly all actives have a fitted effect of over 65% in size
In short: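 Recombinant GPX1 (10 nM final) was preincubated with compound for 30 min at room temperature, then reacted with 1 mM GSH, 0.5 mM CHP, 0.5 mM NADPH and 100 nM glutathione reductase; NADPH fluorescence (340/450 nm) was read at 0 and 15 min.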

[6] = target: Phospholipid hydroperoxide glutathione peroxidase GPX4 (Homo sapiens) (UniProt P36969); experiment: Primary qHTS Assay for Inhibitors of Recombinant Selenoprotein Glutathione Peroxidase 4 (GPX4) (AID 1845192); settings: recombinant GPX4, GR-coupled NADPH fluorescence, 15 min; series mostly up to 50 µM; also: nearly all actives have a fitted effect of over 65% in size; also: potency is read from the fitted curve at half-maximal effect; as to activity change, negative = inhibition: % is scaled to controls: 0 for no effect and ±100 for the full control effect
In short: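 GR-coupled readout: 100 nM GR, 1 mM GSH, 0.5 mM NADPH; NADPH fluorescence (ex 340/em 450 nm) read at t=0 and after 15 min RT. GPX4 200 nM, preincubated 30 min with compound; substrate 0.5 mM CHP.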

[7] = target: Luciferin 4-monooxygenase (Photinus pyralis) (UniProt P08659); experiment: Primary firefly luciferase (FLuc) qHTS assay for identification of artifact compounds. (AID 1845220); settings: purified firefly luciferase, luminescence, 5 min; series mostly up to 54.1 µM; also: nearly all actives have a fitted effect of over 60% in size; also: potency is read from the fitted curve at half-maximal effect;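 as to activity change, negative = inhibition: plate controls were DMSO vehicle for no effect and no enzyme for full effect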
In short: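 In this counter-screen for luciferase artifacts, test compounds met substrate (10 uM each luciferin and ATP) before 10 nM enzyme started the reaction. Light output was measured 5 min later.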

[8] = system: Nanoluciferase (engineered Oplophorus gracilirostris luciferase); experiment: Primary Nanoluciferase (NLuc) qHTS assay for identification of artifact compounds. (AID 1845222); settings: NLuc-conditioned medium, Nano-Glo luminescence, 5 min; series mostly up to 54.1 µM;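 also: NLuc secreted into diluted conditioned medium of S16 cells; 0% = DMSO and -100% = no enzyme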
In short: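 Using secreted nanoluciferase in S16 culture medium (0.22 um filtered, 1:55 dilution), compounds were preincubated 15 min at RT. Signal was generated with Nano-Glo reagent (1:100) over 5 min.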

[9] = target: Rap guanine nucleotide exchange factor 4 (Homo sapiens) (UniProt Q8WZA2); experiment: Confirmatory qHTS for agonist of cAMP-regulated guanine nucleotide exchange factor 4 (EPAC2) (AID 1645884); settings: EPAC2 GEF activity, Rap1B-BODIPY-GDP fluorescence, percent relative to cAMP agonist control; series mostly up to 154 µM;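 also: nucleotide exchange releases bodipy-GDP from Rap1 and this lowers its fluorescence; % is scaled to controls: 0 for no effect and ±100 for the full control effect; nearly all actives have a fitted effect of over 65% in size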
[10] = target: Rap guanine nucleotide exchange factor 4 (Homo sapiens) (UniProt Q8WZA2); experiment: Confirmatory qHTS for antagonist of cAMP-regulated guanine nucleotide exchange factor 4 (EPAC2) (AID 1645885); settings: EPAC2 Rap1B-BODIPY-GDP exchange fluorescence, biochemical; series mostly up to 114 µM; also: potency is read from the fitted curve at half-maximal effect; nearly all actives have a fitted effect of over 25% in size
[11] = Primary fluorescence-based thiol-reactive (MSTI) qHTS assay for identification of artifact compounds. (AID 1845221); settings: MSTI thiol-reactivity probe, 1 h; series mostly up to 53.8 µM; also: nearly all actives have a fitted effect of over 65% in size; also: potency is read from the fitted curve at half-maximal effect
In short: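 Curve-fitted percent inhibition (4-parameter Hill) derived from fluorescence, Ex 525/Em 598 nm, scaled with Acetyl-MSTI and MSTI; 1 h incubation at room temperature.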

Sequence of Glutathione peroxidase 1 (Homo sapiens) (P07203 whole entry, looked up): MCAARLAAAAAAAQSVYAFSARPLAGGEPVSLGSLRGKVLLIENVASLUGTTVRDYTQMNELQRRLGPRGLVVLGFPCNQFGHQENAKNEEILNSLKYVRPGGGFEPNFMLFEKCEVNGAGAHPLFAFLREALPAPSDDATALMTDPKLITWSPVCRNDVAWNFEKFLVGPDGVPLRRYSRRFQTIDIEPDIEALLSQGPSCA
Sequence of Phenylethanolamine N-methyltransferase (Homo sapiens) (P11086 whole entry, looked up): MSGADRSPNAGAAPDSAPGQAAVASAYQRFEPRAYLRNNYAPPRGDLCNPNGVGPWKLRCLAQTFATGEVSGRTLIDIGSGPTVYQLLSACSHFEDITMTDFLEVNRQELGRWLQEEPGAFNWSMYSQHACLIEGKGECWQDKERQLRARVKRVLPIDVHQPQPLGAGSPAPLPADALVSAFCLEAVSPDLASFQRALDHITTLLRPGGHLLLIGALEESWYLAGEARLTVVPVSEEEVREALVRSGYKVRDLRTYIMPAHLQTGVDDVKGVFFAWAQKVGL
Sequence of Phospholipid hydroperoxide glutathione peroxidase GPX4 (Homo sapiens) (P36969 whole entry, looked up): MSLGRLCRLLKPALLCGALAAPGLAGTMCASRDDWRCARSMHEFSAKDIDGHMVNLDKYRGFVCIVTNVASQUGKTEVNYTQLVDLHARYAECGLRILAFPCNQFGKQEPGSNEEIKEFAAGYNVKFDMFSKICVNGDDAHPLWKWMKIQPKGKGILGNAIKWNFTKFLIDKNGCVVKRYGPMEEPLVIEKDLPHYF
Sequence of Catechol O-methyltransferase (Homo sapiens) (P21964 whole entry, looked up): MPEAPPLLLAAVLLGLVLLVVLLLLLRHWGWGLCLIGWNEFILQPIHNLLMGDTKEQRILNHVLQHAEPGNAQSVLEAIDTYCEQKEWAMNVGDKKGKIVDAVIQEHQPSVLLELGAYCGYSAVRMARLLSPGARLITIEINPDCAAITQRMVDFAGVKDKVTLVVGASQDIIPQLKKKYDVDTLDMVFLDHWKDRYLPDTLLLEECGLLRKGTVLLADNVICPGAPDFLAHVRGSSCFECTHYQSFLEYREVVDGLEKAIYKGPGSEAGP
Sequence of Nicotinamide N-methyltransferase (Homo sapiens) (P40261 whole entry, looked up): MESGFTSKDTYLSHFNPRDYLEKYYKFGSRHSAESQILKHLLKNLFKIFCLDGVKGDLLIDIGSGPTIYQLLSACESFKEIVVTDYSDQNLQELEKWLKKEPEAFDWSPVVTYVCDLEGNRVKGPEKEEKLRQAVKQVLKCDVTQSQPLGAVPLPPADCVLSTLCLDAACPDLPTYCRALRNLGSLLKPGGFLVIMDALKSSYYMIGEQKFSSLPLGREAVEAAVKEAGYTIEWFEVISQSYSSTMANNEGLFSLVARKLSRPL
Sequence of Rap guanine nucleotide exchange factor 4 (Homo sapiens) (Q8WZA2 whole entry, looked up): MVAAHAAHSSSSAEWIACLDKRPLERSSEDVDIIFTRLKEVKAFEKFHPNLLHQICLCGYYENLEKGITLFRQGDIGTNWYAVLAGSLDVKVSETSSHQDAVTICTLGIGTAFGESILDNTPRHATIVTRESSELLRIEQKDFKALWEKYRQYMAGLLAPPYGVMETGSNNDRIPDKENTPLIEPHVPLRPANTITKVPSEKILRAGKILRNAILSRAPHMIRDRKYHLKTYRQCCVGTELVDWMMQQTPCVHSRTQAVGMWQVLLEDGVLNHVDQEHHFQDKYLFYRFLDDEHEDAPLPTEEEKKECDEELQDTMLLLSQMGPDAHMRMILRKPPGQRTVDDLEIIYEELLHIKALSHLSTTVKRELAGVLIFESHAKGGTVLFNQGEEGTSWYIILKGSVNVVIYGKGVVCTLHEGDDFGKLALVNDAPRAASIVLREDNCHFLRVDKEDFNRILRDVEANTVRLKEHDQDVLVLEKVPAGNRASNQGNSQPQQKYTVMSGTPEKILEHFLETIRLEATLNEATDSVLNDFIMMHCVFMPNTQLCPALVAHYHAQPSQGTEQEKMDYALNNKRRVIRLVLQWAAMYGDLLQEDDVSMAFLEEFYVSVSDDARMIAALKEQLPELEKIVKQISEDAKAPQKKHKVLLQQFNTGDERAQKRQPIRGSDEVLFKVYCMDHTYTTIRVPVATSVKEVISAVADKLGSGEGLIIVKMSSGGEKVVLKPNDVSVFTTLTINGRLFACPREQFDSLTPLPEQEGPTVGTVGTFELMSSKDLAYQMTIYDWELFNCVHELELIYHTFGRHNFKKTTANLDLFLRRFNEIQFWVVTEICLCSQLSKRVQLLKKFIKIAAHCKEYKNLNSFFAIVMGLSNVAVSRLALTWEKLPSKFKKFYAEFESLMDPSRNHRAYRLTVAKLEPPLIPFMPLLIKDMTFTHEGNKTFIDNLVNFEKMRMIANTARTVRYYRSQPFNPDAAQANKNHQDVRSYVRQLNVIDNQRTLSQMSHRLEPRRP

Row | SMILES | activity [1] | activity change, negative = inhibition [2] | activity [3] | activity [4] | Potency [5] | Potency [6] | Potency [7] | Potency [8] | outcome [9] | Potency [10] | Potency [11]
1 | C/C=C(\C)C(=O)O[C@H]1[C@@H](O[C@]2(COC(=O)CC(C)C)O[C@H](COC(=O)C(C)C)[C@@H](OC(C)=O)[C@@H]2O)O[C@H](COC(C)=O)[C@@H](O)[C@@H]1O | -75.6% | 0% [at 19.1 µM] | 2.56% | -1.49% | inactive | inactive | 4.46 µM (active) | inactive | – | – | –
2 | CC(Cc1ccc(O)c(O)c1)C(C)Cc1ccc(O)c(O)c1 (configuration not stated) | – | – | – | – | inactive | 11.2 µM (active) | – | – | inactive | 55.5 µM (active) | –
3 | CC1CC(=O)C2=C(O1)OC1(C)CCC3C(C)(C)C=CC(=O)C3(C)C1C2 (configuration not stated) | -45.9% | -4.08% | -84.9% | -3% | inactive | inactive | inactive | inactive | – | – | 7.36 µM (active)
4 | C=C1C(O[C@@H]2O[C@H](CO)[C@@H](O)[C@H](O)[C@@H]2O)CC2C(C)(C)C(O)CCC2(C)C1CC/C(C)=C\CO (some centres not stated) | -63.2% | 0% [at 29.8 µM] | 3.48% | 0.548% | inactive | inactive | inactive | inactive | – | – | inactive
5 | O=C(O)CCc1cccc(O[C@@H]2O[C@H](CO)[C@@H](O)[C@H](O)[C@H]2O)c1O | -71.6% | 0.429% | 0.392% | -5.98% | inactive | inactive | inactive | inactive | – | – | 8.26 µM (active)
6 | C=C(C)[C@H]1C[C@@H](O)C(=C)CC[C@@H](O)C(=C)[C@@H](O)C1 | -67% | 0% | 4.34% | 4.62% | inactive | inactive | inactive | inactive | – | – | 11.9 µM (active)
7 | OC1COC(OCC2OC(OCCc3ccccc3)C(O)C(O)C2O)C(O)C1O (configuration not stated) | -64.8% | 0% [at 29.8 µM] | 0% | 0% | inactive | inactive | inactive | inactive | – | – | 4.12 µM (active)
